In the library only some 19% were active in any assay of this set; here they are far more common.
TDP1 cell noCPT = qHTS for Inhibitors of human tyrosyl-DNA phosphodiesterase 1 (TDP1): qHTS in cells in absence of CPT; hit rate 15% among 420,000; DT40 Tdp1-/- hTDP1 cells, no CPT, ATP luminescence, 48 h; Potency, µM (top dose mostly 46.2 µM), without a hit: at the highest dose activity change, negative = growth inhibition, usual class: inhibitors; also: nearly all actives have a fitted effect of over 55% in size
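Stably hTDP1-transfected Tdp1-null chicken DT40 cells were treated with library compounds minus camptothecin and grown for at least 48 hr at 37 °C, after which cellular ATP was quantified by luminescence.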
Gal4-VP16 FLuc = VP16 counterscreen qHTS for inhibitors of ROR gamma transcriptional activity. Drosophila S2 Gal4-VP16 UAS-luciferase, luminescence, 20 h. Potency, µM (titrated, usually from 53.6 µM), for the others: at the top dose activity, negative = inhibition, most hits filed as inhibitors. hit rate 3.5% among 310,000. AID 2546, 2010;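 also: Gal4-VP16 expression switched on by copper sulfate through the metallothionein promoter; nearly all actives have a fitted effect of over 50% in size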
TDP1 cell CPT = qHTS for Inhibitors of human tyrosyl-DNA phosphodiesterase 1 (TDP1): qHTS in cells in presence of CPT | chicken DT40 Tdp1-/-;hTDP1 cells + 20 nM CPT, ATP luminescence, 48 h | Potency, µM (series often up to 46.2 µM), without a hit: at the highest dose activity change, negative = growth inhibition, hits mostly inhibitors | hit rate 12% among 420,000 | AID 686979, 2013; also: nearly all actives have a fitted effect of over 55% in size
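Chicken DT40 Tdp1-/- cells complemented with human TDP1, 400 cells/well, exposed to compounds plus 20 nM camptothecin for at least 48 h at 37 C; viability read as ATP content by CellTiter-Glo luminescence.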
TDP1 block = qHTS Assay for Inhibitors of Tyrosyl-DNA Phosphodiesterase (TDP1). Tyrosyl-DNA phosphodiesterase 1 (Homo sapiens), Q9NUW8. recombinant TDP1, AlphaScreen DNA substrate cleavage. Potency, µM (titrated, usually from 130 µM), for the others: at the highest dose activity change, negative = inhibition, usual class: inhibitors. hit rate 0.28% among 350,000; also: nearly all actives have a fitted effect of over 40% in size
Target sequence (Q9NUW8 whole entry, looked up): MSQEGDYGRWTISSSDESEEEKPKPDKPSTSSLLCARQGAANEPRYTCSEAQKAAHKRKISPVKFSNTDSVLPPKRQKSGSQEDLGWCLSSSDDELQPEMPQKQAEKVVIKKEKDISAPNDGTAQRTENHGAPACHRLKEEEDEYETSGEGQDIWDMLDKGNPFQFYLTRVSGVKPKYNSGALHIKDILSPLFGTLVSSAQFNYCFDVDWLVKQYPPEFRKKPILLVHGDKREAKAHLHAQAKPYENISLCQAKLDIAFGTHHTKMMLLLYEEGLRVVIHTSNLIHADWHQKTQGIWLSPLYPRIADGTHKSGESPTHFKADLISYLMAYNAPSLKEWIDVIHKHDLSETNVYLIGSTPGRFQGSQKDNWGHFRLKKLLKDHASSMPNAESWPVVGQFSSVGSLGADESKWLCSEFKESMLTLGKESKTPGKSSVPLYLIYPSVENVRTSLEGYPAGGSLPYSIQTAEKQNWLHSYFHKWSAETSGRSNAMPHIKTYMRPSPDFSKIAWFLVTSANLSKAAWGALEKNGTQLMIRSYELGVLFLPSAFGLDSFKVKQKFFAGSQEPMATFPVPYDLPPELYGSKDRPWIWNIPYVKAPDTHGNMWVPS
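Steps: enzyme plus compound, 15 min RT; add biotin/phosphotyrosine-FITC oligonucleotide (15 nM final), react 5 min; add donor/acceptor beads (10 ug/ml final), 10 min; read AlphaScreen. Tdp1 at 1 nM final.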
RORgamma inh = qHTS for inhibitors of ROR gamma transcriptional activity | Nuclear receptor ROR-gamma (Mus musculus), P51450 | Drosophila S2 Gal4-RORgamma UAS-luciferase reporter, 20 h | Potency, µM (highest dose often 53.6 µM), inactives show at the highest dose activity change, negative = inhibition, actives largely listed as inhibitors | hit rate 5.4% among 310,000 | AID 2551, 2010; also: nearly all actives have a fitted effect of over 60% in size
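Stable Schneider cell line, Gal4 DNA-binding domain fused to ROR gamma, UAS-luciferase. Cmpd 1 hr RT → CuSO4 700 uM final → 20 hr RT → luciferase reagent 10 min → luminescence.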
* hit, by the source's call; ? = inconclusive; / = not tested or not shown; [ ] = another dose, or the depositor's remark. Calls follow the shape of the dose curve; as a rule, active = well fitted curve in the direction sought with a large enough effect; inconclusive = small, poorly fitted or top-dose-only effect, or another doubt; inactive = no such curve, though single readings can be large; an effect the other way counts as inactive or inconclusive. % is scaled to controls: 0 for no effect and ±100 for the full control effect; potency is read from the fitted curve at half-maximal effect.

SMILES	TDP1 cell noCPT	Gal4-VP16 FLuc	TDP1 cell CPT	TDP1 block	RORgamma inh
FC(F)Oc1ccccc1/C=N/n1cnc2ccccc21	18µM*	?	?	-3%	?
O=C(NCc1cccnc1)C(=O)NCC(c1ccco1)N1CCN(c2ccccc2F)CC1 (stereo not given)	-28%	-22%	-3%	0%	34%
COCCOc1ccc(C(F)(F)F)cc1NC(=O)COC(=O)c1cc([N+](=O)[O-])ccc1N1CCOCC1	23µM*	7%	15µM*	3%	2%
CCOc1ccc(N(CC)S(=O)(=O)N2CCCC(C(=O)Nc3ccc(OC)c(Cl)c3)C2)cc1 (stereo not given)	23µM*	/	16µM*	0%	/
CSc1nc(N)nc2c1ncn2C1OC(CO)C(O)C1O (stereo not given)	-18%	/	-11%	/	/
O=C(Nc1nc(-c2ccccn2)cs1)c1cc(S(=O)(=O)N2CCOCC2)ccc1F	2.3µM*	/	2.6µM*	2%	/
CCN(C(=O)COC(=O)c1c(C)nsc1NC)c1ccccc1	-25%	/	-29%	1%	/
COc1ccc(-c2nc3scc(CCNC(=O)Cc4ccc(F)cc4)n3n2)cc1	26µM*	/	?	3%	/
CCOC(=O)N1CCC(n2c(SCC(=O)Nc3ccccc3OC)nc3ccccc3c2=O)CC1	?	-2%	?	9%	25%
COc1ccc(N(Cc2cc3cc(OC)ccc3[nH]c2=O)C(=O)c2cccc(Cl)c2)cc1	?	/	?	0%	/
Cc1ccc(OCCSc2nc3ccc(NC(=O)c4cccs4)cc3s2)cc1	-25%	/	-24%	-3%	/
CN(CC(=O)Nc1ccc(F)cc1)C(=O)CSc1nccn1C	-11%	/	-2%	0%	/
Cc1ccc(-c2nc(CS(=O)CC(=O)NCc3ccccc3Cl)c(C)o2)cc1 (stereo not given)	?	/	-7%	5%	/
CCCn1c2ccccc2c2cnn(CC(=O)NCCN(CC)CC)c(=O)c21	?	3%	-20%	6%	27%
CC1Cc2ccccc2N1C(=O)CSc1nnc2n1C(C)(C)Cc1ccccc1-2 (stereo not given)	21µM*	-27%	21µM*	7%	-3%
COc1ccc(NC(=O)c2cccn2-c2nnc(N3CCCCC3)s2)cc1	?	/	?	3%	/
CCOC(=O)c1cnc2c(OC)cccc2c1N1CCN(c2ccccc2OC)CC1	13µM*	-10%	?	11%	-41%
Clc1ccc(C[n+]2csc3ccccc32)cc1	0.52µM*	?	0.41µM*	8%	?
O=C(COc1ccc(Cl)cc1)Nc1cc2c3c(c1)CC(=O)N3CCC2	21µM*	/	21µM*	/	/
Cc1cccc(NS(=O)(=O)c2ccc3c(c2)CCN3C(=O)C2CC2)c1C	23µM*	/	21µM*	-7%	/
ON=C(c1ccccc1)c1ccc2c3c(cccc13)CC2	18µM*	/	?	/	/
C[C@@H]1CN([C@@H](C)CO)C(=O)c2cc(NC(=O)c3ccccc3)ccc2O[C@@H](C)CCCCO[C@@H]1CN(C)S(=O)(=O)c1ccc(F)cc1	21µM*	/	?	/	/
CCn1cc(C(=O)NCc2ccc3c(c2)OCO3)c(=O)c2cc(F)c(N3CCN(C(=O)c4ccco4)CC3)cc21	10µM*	?	12µM*	3%	11%
c1ccc(Nc2nc(-c3cccnc3)nc3ccccc23)cc1	?	-16%	?	/	-1%
CCN(CC)CC#CCC(O)(c1ccccc1)c1ccccc1	?	2%	-22%	-1%	-9%
SMILES	TDP1 cell noCPT	Gal4-VP16 FLuc	TDP1 cell CPT	TDP1 block	RORgamma inh
CCOC(=O)C1C(=O)OC(C)(C)C1C(CC)C(=O)c1c(C)cc(C)cc1C (stereo not given)	9.2µM*	-1%	18µM*	-1%	-12%
CC(C)(C)c1ccc(Oc2cccc(C3CC(=O)C(C4NCCc5ccccc54)C(=O)C3n3cncn3)c2)cc1 (stereo not given)	7%	-5%	-3%	14%	-23%
O=c1c2[nH]c3ccccc3c2ncn1Cc1ccco1	-1%	12%	-3%	4%	?
Cc1ccc(C[n+]2cccc(-c3ccccc3)c2)c(C)c1	0.73µM*	?	1.2µM*	5%	?
CCN(C(=O)COC(=O)c1cc(S(=O)(=O)Nc2c(C)n(C)n(-c3ccccc3)c2=O)ccc1Cl)C1CCCCC1	?	-7%	0%	1%	-3%
Cc1ccc(NC(=O)CSc2c3c(nc4ccccc24)CCCC3)cc1F	15µM*	/	?	2%	/
COc1ccccc1/C=N/NC(=O)c1ccc(Br)cc1	-30%	-9%	-12%	4%	13µM*
COc1ccc(N=C2SC(CC(=O)Nc3ccccc3)C(=O)N2CCc2ccccn2)cc1 (stereo not given)	?	2%	?	-8%	?
CC(C)(C)NC[C@@H](O)COc1cccc2c1CCCC2=O	0%	/	-5%	/	/
COc1cc(F)c(C2=CC(=O)C[C@H](c3ccc(F)cc3)C2)cc1F	-17%	/	?	-2%	/
c1ccc2c(c1)CCN(c1nc3cc4c(cc3s1)OCCO4)C2	?	-10%	10µM*	9%	-3%
Cc1ccc2c(c1)C(=O)[C@@]1(O)CCN(c3ccccc3)C1=N2	?	7%	8.4µM*	9%[56.1 µM]	?
O=C(CC1CCCC1)Nc1nc2ccccc2[nH]1	9.2µM*	?	?	2%	8.9µM*
O=c1oc2ccccc2c(N2CCCC2)c1[N+](=O)[O-]	-30%	-1%	-18%	6%	32%
COC(=O)CN=Cc1c(C)[nH]n(-c2ccccc2)c1=O	-2%	5%	-4%	10%	0%
O=C(CCN1C(=O)C2C3C=CC(C4CC34)C2C1=O)Oc1cccc2cccnc12 (stereo not given)	3.3µM*	7.9µM*	5.2µM*	5%	2µM*
CC(=O)N1c2ccc(S(=O)(=O)N(C)C3CCCCC3)cc2CC1C (stereo not given)	-12%	-3%	-10%	7%	-1%
CCOC(=O)c1sc(=S)n(-c2cc(F)ccc2F)c1N	-28%	3%	?	-1%	20%
COc1ccc(C(=O)N2[C@@H](C(C)C)COc3cc(Br)ccc3S2(=O)=O)cc1	?	/	18µM*	/	/
CCN(CC)C(=O)Oc1c(Cl)cc(Cl)c2cccnc12	?	-11%	18%	0%	3%
Cc1ccc(NC(=S)NCCSc2ccc(Cl)cc2)c(C)c1	?	1µM*	?	3%	0.79µM*
COc1ccc(Cc2nnc(SCc3ccc([N+](=O)[O-])cc3)o2)cc1	?	-1%	?	3%	15%

Assay outcomes deposited in PubChem by National Center for Advancing Translational Sciences (NCATS).
